Screens: PubChem, several laboratories
Hits are enriched below; roughly 4.3% of the tested compounds scored in any of these assays.
CR mimetic SO – reduction of superoxide in aged yeast, primary screen, HTS; 330,000 tested, 0.18% active; superoxide response (% of plate mean), % at 10 µM; S. cerevisiae aged cells, superoxide DHE fluorescence; active compounds read low; AID 2690, 2010;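 active = superoxide response under a set limit, about three screen SD below normal, cut at about 65% in these data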;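 note: yeast aged for seven days with compound at 30 °C before DHE staining; 100% = average MFI of all compound-treated wells on the plate with controls excluded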
UBC13 inh – UBC13 polyubiquitin chain formation inhibitors, primary screen, biochemical, TR-FRET, uHTS; 330,000 tested, 0.47% active; inhibition, % at 20 µM; AID 485273, 2010; Ubiquitin-conjugating enzyme E2 N (Homo sapiens), P61088; in the data active = inhibition above about 45%, passing the limit was not always enough
Target sequence (P61088 whole entry, looked up): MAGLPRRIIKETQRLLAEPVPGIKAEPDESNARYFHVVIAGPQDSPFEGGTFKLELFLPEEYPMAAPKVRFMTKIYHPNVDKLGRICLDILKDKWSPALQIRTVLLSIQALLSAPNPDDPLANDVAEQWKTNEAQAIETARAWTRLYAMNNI
NR3A LBD binder – binders of NR3A ligand-binding domain, primary screen, biophysical, differential scanning fluorimetry, uHTS. Glutamate receptor ionotropic, NMDA 3A (GRIN3A) ligand-binding domain. NR3A LBD differential scanning fluorimetry, Tm shift; 0% = protein alone, 100% = glycine-bound protein. Tm shift relative to glycine control, % at 25 µM. 340,000 tested, 2.5% active. AID 1259313, 2017;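 active = melting temperature shift of at least 10% of the positive control shift, at one fixed dose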
dFosB activator – activators of delta FosB homodimer, primary screen, biochemical, fluorescence polarization, TAMRA-CDK5 oligo, single point | activation, % at 25 µM | Protein FosB (Mus musculus), P13346 | 340,000 tested, 0.99% active | AID 493131, 2011 | purified delta FosB; percent of positive-control signal above neutral wells;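 active = mean activation above about 17%, with every replicate also reaching it, limit read from the data, passing the limit was not always enough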
Target sequence (P13346 whole entry, looked up): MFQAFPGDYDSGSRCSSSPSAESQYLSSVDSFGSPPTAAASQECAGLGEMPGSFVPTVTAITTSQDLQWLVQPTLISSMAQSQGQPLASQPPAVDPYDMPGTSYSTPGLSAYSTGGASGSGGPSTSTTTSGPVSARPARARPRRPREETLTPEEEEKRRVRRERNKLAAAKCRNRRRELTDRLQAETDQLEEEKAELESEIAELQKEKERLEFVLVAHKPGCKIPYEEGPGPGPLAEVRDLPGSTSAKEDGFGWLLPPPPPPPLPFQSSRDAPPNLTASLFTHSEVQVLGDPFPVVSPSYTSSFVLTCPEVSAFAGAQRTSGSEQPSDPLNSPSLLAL
NALP1 yeast inh – NALP1 inflammasome inhibitors in reconstituted yeast, colorimetric, S. cerevisiae, triplicate retest. S. cerevisiae NALP1/ASC/caspase-1 growth, X-gal OD620, 72 h. inhibition, % at 10 µM. 280,000 tested, 0.61% active. AID 2071, 2009; in the data active = inhibition mostly above about 24%, no sharp cut-off; inactive = mostly below about 32%
* hit, by the source's call; ? = inconclusive; nt = no result shown.

SMILES | CR mimetic SO | UBC13 inh | NR3A LBD binder | dFosB activator | NALP1 yeast inh
COc1ccc(N2C(=O)c3ccccc3C(C)(C)C2=O)cc1 | 98 | 4 | -2 | 0 | 14
CN(C(=O)c1cccc(NC(=O)Cc2ccc(NC(=O)C3CCCN(C(=O)C4CC4)C3)cc2)c1)C1CCCC1 (stereo unspecified) | nt | nt | 1 | 3 | nt
COCCn1c(=NC(=O)CSCC(=O)N2CCOCC2)sc2ccccc21 | 88 | -4 | 2 | 5 | 16
O=C(/C=C\Nc1ccc2c(c1)OCO2)c1ccccn1 | 97 | 16 | 35* | -1 | 11
CCOC(=O)c1c(NC(=O)CNC2CCCCC2)sc(C)c1C | 70 | 18 | 13* | -3 | 0
O=C(Cn1ncc2c3ccccc3n(Cc3ccccc3F)c2c1=O)NCC1CCCO1 (stereo unspecified) | 96 | 1 | -1 | 6 | 1
COc1ccccc1CNC(=O)CN1C(=O)NC2(CCOc3ccccc32)C1=O (stereo unspecified) | 108 | -9 | 0 | -1 | nt
OC(CN1CCN(c2ccccn2)CC1)Cn1c2ccc(Cl)cc2c2cc(Cl)ccc21 (stereo unspecified) | 114 | 6 | 19* | ? | -2
CCN(CC(=O)Nc1c(F)cccc1F)C(=O)c1ccc2ccccc2n1 | 103 | -2 | 15* | -5 | nt
COc1cccc(Nc2ccc(Nc3cccc(OC)c3)nn2)c1 | 110 | 9 | 33* | -9 | 18
CCOC(=O)CSc1nnc(-c2cccnc2)o1 | 106 | 3 | -1 | 2 | 6
O=C(OC1CCCCC1=O)c1cc(S(=O)(=O)N2CCOCC2)ccc1F (stereo unspecified) | 95 | 6 | 5 | -2 | 4
Cc1ccc(Cl)c(OCC(=O)Nc2ccccc2N2CCCCC2)c1 | 100 | -13 | 0 | -10 | nt
COc1ccc(NS(=O)(=O)c2ccc(O)c(NC(=O)c3cc4c(C)nn(-c5ccc(F)cc5)c4s3)c2)cc1 | 114 | -36 | 31* | 1 | 30
O=S1(=O)CCOCCN1Cc1ccc(Cl)cc1Cl | 110 | 2 | nt | nt | 12
COc1cc([N+](=O)[O-])ccc1NC(=O)Nc1nc2c(s1)CCCC2 | 139 | 7 | 11* | -7 | 28
CN(C)S(=O)(=O)Oc1cc(Cl)ccc1C(=O)Nc1ccc(F)cc1F | 98 | 7 | 0 | -5 | 0
CCC(=O)OCC(=O)c1c(N)n(Cc2ccccc2)c(=O)n(C)c1=O | 114 | -6 | -3 | -12 | 32*
CC(=O)Oc1ccc(C(=O)Cc2ccc3ccccc3n2)c(O)c1C | 117 | -32 | 12* | 1 | 22
COc1ccccc1-c1ccc(Nc2cccc(C(C)=O)c2)nn1 | 94 | -3 | 11* | 1 | 13
N#Cc1ccsc1NC(=O)COC(=O)c1ccc(NC(N)=O)cc1 | 107 | -7 | -2 | -11 | -25
COc1ccc(C(=O)Nc2ccc(-c3ccc(NC(=O)c4ccc(OC)cc4)c(OC)c3)cc2OC)cc1 | 102 | 10 | 28* | -8 | 2
Cc1ccc(C)c(NC(=S)NC(NC(=O)/C=C/c2ccccc2)C(Cl)(Cl)Cl)c1 (stereo unspecified) | 91 | -15 | 14* | ? | 36
O=C(NC12CC3CC(CC(C3)C1)C2)c1cc([N+](=O)[O-])ccc1N1CCOCC1 | 128 | -7 | 13* | 3 | 14
Oc1ccc2c(c1)c1ccccc1c1ncccc21 | nt | nt | 31* | 15 | nt
SMILES | CR mimetic SO | UBC13 inh | NR3A LBD binder | dFosB activator | NALP1 yeast inh
COc1cc(C(=O)NCC2(c3ccccc3)CCCC2)cc(OC)c1OC | 101 | 5 | -1 | -13 | 14
CC1(C)CC(=O)C2=C(C1)NC(SCC(N)=O)=C(C#N)C21CCCCC1 | 110 | -7 | 16* | 0 | -47
CC(=O)Nc1ccc(C(=O)OCCc2ccccc2)cc1 | 89 | -3 | -12 | -10 | 24
CC(=O)Nc1ncnc2c1c(-c1ccc(Cl)cc1)nn2C(C)(C)C | 72 | 17 | -2 | 2 | 42*
O=C(Nc1ccc2c(c1)OCCO2)c1cccs1 | 96 | 3 | 20* | 1 | nt
C[C@H](CCC(=O)O)[C@H]1CC[C@H]2[C@@H]3CC[C@@H]4C[C@H](O)CC[C@]4(C)[C@H]3CC[C@]12C | 66 | -22 | 0 | -7 | nt
COc1ncc(C2=CC(=O)CC(C)(C)C2)cn1 | 96 | -7 | 2 | 7 | nt
O=C(Nc1ccccc1)Nc1ccc2snnc2c1 | 80 | 6 | 32* | -22 | -7
CN(C(=O)c1cccc(NC(=O)Cc2ccc(NC(=O)C3CCCN(S(=O)(=O)c4cccc([N+](=O)[O-])c4)C3)cc2)c1)C1CCCC1 (stereo unspecified) | nt | nt | 10* | 3 | nt
O=C(CS(=O)(=O)c1ccccc1)Nc1ccc(S(=O)(=O)Nc2ncccn2)cc1 | 93 | -6 | -1 | -2 | -8
NS(=O)(=O)c1ccc(Nc2nc(-c3ccc4ccccc4c3)cs2)cc1 | 115 | 26 | 25* | 6 | -12
CCOc1ccccc1/C=N/NC(=O)Cc1csc(Nc2cccc(C(F)(F)F)c2)n1 | 99 | -9 | 7 | -7 | 18
CCOC(=O)C1CCCCN1Cc1ccc(F)cc1 (stereo unspecified) | 81 | 3 | 2 | 1 | 43*
O=c1c2ccccc2nc2sc(Nc3ccc(F)cc3)nn12 | 109 | 4 | -4 | -17 | nt
CCN(CC)CCNC(=O)c1cn(-c2ccccc2)nc1-c1cccs1 | 89 | 9 | 1 | 2 | 13
COc1ccc(CNC(=O)CN2CCN(S(=O)(=O)c3cccs3)CC2)cc1OC | 87 | -5 | 0 | -5 | 35*
COc1ccc2c(-c3ccc(OCCN4CCOCC4)cc3)c(-c3ccccc3OC)sc2c1 | 99 | nt | 2 | -2 | nt
O=C(Nc1cc(S(=O)(=O)Nc2ccc(Cl)cc2)ccc1N1CCCCC1)c1ccc(F)cc1 | 96 | -9 | 25* | -9 | 33
CC1CC(C)CN(C(=O)CNC(=O)c2ccc3ccccc3c2)C1 (stereo unspecified) | 91 | -1 | 92* | -8 | 23
COc1ccccc1-n1c(-c2cc(-c3ccc(F)cc3)n[nH]2)n[nH]c1=S | 92 | 6 | 19* | -4 | 19
COc1cccc(NC(=O)NCCc2ccc(Cl)cc2)c1 | 113 | 7 | 2 | -5 | 28
O=C(CN(c1cccc(Cl)c1)S(=O)(=O)c1ccc(Cl)cc1)N1CCc2ccccc2C1 | 109 | -3 | 11* | -6 | 18
O=C(Cn1cnc2c(NCc3ccccc3)ncnc21)NCCCc1ccccc1 | 86 | nt | 17* | 0 | nt
Cc1ccc(NC(=O)Nc2ncccc2C)cc1 | 87 | 10 | -3 | -1 | 11
COc1cc(/C=N/N2CCOCC2)ccc1OCc1ccccc1 | 121 | -14 | -5 | 2 | 7
